Source: PubChem BioAssay (EPA / NIEHS)
Activity calls are given as the source filed them. The calls were made as follows: active = hit-call score of the fitted dose curve at least 0.9, where 1 is the maximum; inactive = score below 0.9.

Assay: APR_HepG2_NuclearSize_24hr: Apredica 24-hour HepG2 Assay for Nuclear Size (AID 2282907)
Conditions: high-content imaging, actives raise or lower the signal
Outline: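 Nuclear size is measured by fluorescence high-content imaging of Hoechst-labelled HepG2 nuclei after 24 hr of treatment (0.39–200 uM, 0.5% DMSO). Cells are fixed in 3.7% formaldehyde before staining, and DMSO serves as the baseline for bidirectional curve fitting.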

| SMILES | outcome | AC50 |
| --- | --- | --- |
| OC1CCCCC1 | inactive | – |
| CCC(=C(c1ccc(O)cc1)c1ccc(OCCN(C)C)cc1)c1ccccc1 | inactive | – |
| CCc1ccc(CCOc2ccc(CC3SC(=O)NC3=O)cc2)nc1 (configuration not stated) | inactive | – |
| CC(C)(C)c1ccc(O)c(C(C)(C)C)c1 | inactive | – |
| Oc1cccc(O)c1 | inactive | – |
| CN1CCN(c2ccccc2/C=C2\SCCN(c3ccc(Cl)c(Cl)c3)C2=O)CC1 | – | 11.2 µM (active) |
| COC(=O)CCCCC(=O)OC | inactive | – |
| COc1cc(CCC(=O)CC(=O)CCc2ccc(O)c(OC)c2)ccc1O | inactive | – |
| COCC(C)OCC(C)O (configuration not stated) | inactive | – |
| CCN(CC)CCNc1ccc(CNC=O)c2sc3ccc(OC)cc3c(=O)c12 | inactive | – |
| Cc1oc(-c2ccccc2)nc1CCOc1ccc(C[C@H](Nc2ccccc2C(=O)c2ccccc2)C(=O)O)cc1 | inactive | – |

Assay: APR_HepG2_CellLoss_24hr: Apredica 24-hour HepG2 Assay for Cell Loss (AID 2282908);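 as to AC50: fit in both directions so a hit may be cell loss or gain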
Conditions: high-content imaging
Outline: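 Nuclear count serves as the viability measure: treated cells are fixed, permeabilized and labelled with Hoechst 33342, and six images per well are analysed to identify valid nuclei. Doses span 0.39–200 uM, and activity in either direction is scored against DMSO.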

| SMILES | outcome | AC50 |
| --- | --- | --- |
| CC#C[C@]1(O)CC[C@H]2[C@@H]3CCC4=CC(=O)CCC4=C3[C@@H](c3ccc(N(C)C)cc3)C[C@@]21C | inactive | – |
| CCOC(=O)CC(O)(CC(=O)OCC)C(=O)OCC | inactive | – |
| CCCCCCCC(=O)O | inactive | – |
| CC[C@H](c1ccc(O)cc1)[C@@H](CC)c1ccc(O)cc1 | inactive | – |
| O=c1c(-c2ccc(O)cc2)coc2cc(O)ccc12 | inactive | – |
| CCCCC(CC)COC(=O)CCCCC(=O)OCC(CC)CCCC (configuration not stated) | inactive | – |
| CC(C)(C)c1cccc(C(C)(C)C)c1O | – | 111 µM (active) |
| CCCOc1sc(C(=O)N2CCC(c3cc(CN)ccc3F)CC2)c(C)c1Br | – | 6.74 µM (active) |
| NC(=O)N(O)[C@@H]1C=C[C@H](Oc2cccc(Oc3ccc(F)cc3)c2)C1 | – | 107 µM (active) |
| NC(=O)N1C(=O)C(C(=O)c2cc(Cl)cs2)c2cc(F)c(Cl)cc21 (configuration not stated) | – | 98.8 µM (active) |
| Cc1cc(C)c(O)c(C)c1 | inactive | – |
| Nc1cccc2c(N)cccc12 | – | 51.8 µM (active) |
| COCC(C)O (configuration not stated) | inactive | – |
| c1ccc2c(c1)ccc1ccccc12 | inactive | – |
| CCCCC[C@H](O)CC(=O)CCc1ccc(O)c(OC)c1 | inactive | – |
| CC(C)CCCCCCOC(=O)CCCCC(=O)OCCCCCCC(C)C | inactive | – |

| SMILES | outcome | AC50 |
| --- | --- | --- |
| O=C(/C=C/c1ccc(O)cc1)CC(=O)/C=C/c1ccc(O)cc1 | inactive | – |
| OCCC(F)(F)C(F)(F)C(F)(F)C(F)(F)C(F)(F)C(F)(F)C(F)(F)C(F)(F)F | – | 27.8 µM (active) |
| C#C[C@]1(O)CC[C@H]2[C@@H]3CCC4=CC(=O)CC[C@@H]4[C@H]3CC[C@@]21C | inactive | – |
| CCc1nn(C2CCCCC2)c2cc(C3(C#N)CCC(C(=O)O)CC3)ccc12 (configuration not stated) | inactive | – |
| OC1CCCCC1 | inactive | – |
| CCC(=C(c1ccc(O)cc1)c1ccc(OCCN(C)C)cc1)c1ccccc1 | inactive | – |
| CCc1ccc(CCOc2ccc(CC3SC(=O)NC3=O)cc2)nc1 (configuration not stated) | – | 110 µM (active) |
| CC(C)(C)c1ccc(O)c(C(C)(C)C)c1 | – | 38.5 µM (active) |
| Oc1cccc(O)c1 | inactive | – |
| CN1CCN(c2ccccc2/C=C2\SCCN(c3ccc(Cl)c(Cl)c3)C2=O)CC1 | – | 24 µM (active) |
| COC(=O)CCCCC(=O)OC | inactive | – |
| COc1cc(CCC(=O)CC(=O)CCc2ccc(O)c(OC)c2)ccc1O | inactive | – |
| COCC(C)OCC(C)O (configuration not stated) | inactive | – |
| CCN(CC)CCNc1ccc(CNC=O)c2sc3ccc(OC)cc3c(=O)c12 | – | 60.2 µM (active) |
| Cc1oc(-c2ccccc2)nc1CCOc1ccc(C[C@H](Nc2ccccc2C(=O)c2ccccc2)C(=O)O)cc1 | – | 84.9 µM (active) |
